Source: PubChem
An excerpt weighted towards active compounds, which were near 4.2% of everything screened.
Mtb FBA inh: Mtb FBA enzyme inhibitors, primary screen, biochemical, fluorescence, strain H37Rv; Fructose-bisphosphate aldolase (Mycobacterium tuberculosis (strain ATCC 25618 / H37Rv)), …; inhibition, % at 1 µM; purified M. tuberculosis FBA, fluorescence read-out; actives 2.3% (n = 360,000); in the data active = inhibition above about 27%;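 also: 0% = vehicle and 100% = reference inhibitor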
BJeLR lethal: MLPCN primary cell-based screen for lethality selective to Ras in HRASV12 cells; inhibition, % (no concentration beside the values); BJeLR (HRASV12) viability, CellTiter-Glo ATP luminescence, 48 h; AID 1554, 2009; actives 0.17% (n = 300,000); in the data active = inhibition above about 50%
GDH-TPI counter: GDH-TPI coupling enzyme inhibitors, primary screen, artefact control for M. tuberculosis FBA inhibitor project, biochemical, absorbance, full deck. GDH-TPI coupled enzyme counterscreen, NADH absorbance. inhibition, % at 4.8 µM. actives 1.2% (n = 360,000). AID 588335, 2011; in the data active = inhibition above about 30%;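 also: 0% = DMSO wells and 100% = wells lacking the enzyme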
RecA intein inh: Mtb RecA intein splicing inhibitors, primary screen, biochemical, fluorescence, HTS; Protein RecA (Mycobacterium tuberculosis (strain ATCC 25618 / H37Rv)), P9WHJ3; cell-free RecA intein splicing; inhibition, % (no concentration beside the values); actives 0.75% (n = 290,000); AID 2221, 2009; in the data active = inhibition above about 30%;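 also: 0% = vehicle wells and 100% = reference inhibitor control wells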
Target sequence (P9WHJ3 whole entry, looked up): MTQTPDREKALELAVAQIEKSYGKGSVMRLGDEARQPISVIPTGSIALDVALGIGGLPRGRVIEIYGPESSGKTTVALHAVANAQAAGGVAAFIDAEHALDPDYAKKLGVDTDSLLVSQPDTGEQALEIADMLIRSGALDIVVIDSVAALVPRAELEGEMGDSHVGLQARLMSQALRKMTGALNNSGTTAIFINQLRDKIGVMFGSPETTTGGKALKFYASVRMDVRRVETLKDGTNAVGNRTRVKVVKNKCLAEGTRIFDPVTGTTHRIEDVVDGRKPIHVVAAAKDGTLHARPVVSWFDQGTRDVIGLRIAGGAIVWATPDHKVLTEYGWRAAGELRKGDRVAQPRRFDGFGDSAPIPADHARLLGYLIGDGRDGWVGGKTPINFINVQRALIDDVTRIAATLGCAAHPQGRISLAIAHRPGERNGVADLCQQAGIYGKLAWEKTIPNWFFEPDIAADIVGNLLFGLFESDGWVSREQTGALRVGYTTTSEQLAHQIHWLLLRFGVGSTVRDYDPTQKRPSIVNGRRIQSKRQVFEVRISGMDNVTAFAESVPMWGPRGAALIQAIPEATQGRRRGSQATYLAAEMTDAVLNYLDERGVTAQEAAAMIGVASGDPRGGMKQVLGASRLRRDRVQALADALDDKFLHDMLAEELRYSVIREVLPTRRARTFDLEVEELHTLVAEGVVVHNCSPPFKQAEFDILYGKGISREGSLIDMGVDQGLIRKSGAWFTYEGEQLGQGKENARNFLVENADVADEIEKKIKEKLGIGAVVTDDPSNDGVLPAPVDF
PrPC TRFRET: inhibitors of human cell surface prion protein PrPC, primary screen, cell-based, TR-FRET | AID 720596, 2013 | actives 0.43% (n = 370,000) | inhibition, % at 13.8 µM | Major prion protein (Homo sapiens), P04156 | TR-FRET read-out; in the data active = inhibition above about 24%; also: 0% = median of the test wells and 100% = reference compound wells
* hit, by the source's call.

`C[C@H]1CCC/C=C/[C@@H]2C[C@H](O)C[C@H]2[C@@H](O)/C=C/C(=O)O1` gave Mtb FBA inh 5.2, GDH-TPI counter 6.0 and PrPC TRFRET 92.6*.
For N#Cc1c(NC(=O)c2ccccc2Cl)n(Cc2ccccc2)c2nc3ccccc3nc12 the results were Mtb FBA inh 35.4*, GDH-TPI counter 6.6 and PrPC TRFRET 2.4.
Cc1csc(Nc2nc(N)c(C(=O)Nc3ccccc3)o2)n1 was read as Mtb FBA inh -0.6, BJeLR lethal 17.8, GDH-TPI counter 34.9*, RecA intein inh 0.8 and PrPC TRFRET 5.2.
Screening COc1ccccc1N1CCc2c(C)nc3c(OC)cccc3c21 returned Mtb FBA inh 6.8, BJeLR lethal -0.4, GDH-TPI counter 46.1* and RecA intein inh -5.2.
`O=C(CN1C(=O)S/C(=C\c2cccs2)C1=O)Nc1ccc(C(=O)O)c(O)c1` gave Mtb FBA inh -8.1, BJeLR lethal -0.9, GDH-TPI counter 48.7*, RecA intein inh 3.2 and PrPC TRFRET -6.5.
Screening COc1ccc2[nH]cc(C(C)c3c[nH]c4ccccc34)c2c1 (stereo not given) returned PrPC TRFRET -0.9.
`CCOC(=O)c1cc2c(=O)n3ccccc3nc2n(Cc2ccco2)c1=NC(=O)c1ccc(OC)cc1` gave Mtb FBA inh 115.0*, GDH-TPI counter 11.4, RecA intein inh -72.9 and PrPC TRFRET -12.4.
COc1ccccc1CNC(=O)NCCCN1CCN(c2ccc(F)cc2)CC1 was read as PrPC TRFRET 0.0.
Screening Cc1cccc(N(C)S(=O)(=O)c2ccc3[nH]cc(C(=O)N4CCOCC4)c(=O)c3c2)c1 returned Mtb FBA inh 5.9, BJeLR lethal -5.2, GDH-TPI counter 8.7, RecA intein inh -0.3 and PrPC TRFRET 7.4.
For CCOCCCNC(=O)C(NC(=O)c1ccccc1O)c1ccc(Cl)cc1 (stereo not given) the results were Mtb FBA inh 51.8*, BJeLR lethal -8.3, GDH-TPI counter 10.1 and RecA intein inh -2.1.
O=C(Nc1nc(-c2ccc(S(=O)(=O)N3CCOCC3)cc2)cs1)c1ccccc1 was read as Mtb FBA inh -0.4, BJeLR lethal 19.3, GDH-TPI counter 12.3, RecA intein inh -2.9 and PrPC TRFRET 4.2.
For O=C(NC(CC1=CCCCC1)c1ccccc1)C(F)(F)F (stereo not given) the results were PrPC TRFRET 0.6.
For CC(C)c1ccc(N2C(=O)C(Cl)=C(N3CCOCC3)C2=O)cc1 the results were Mtb FBA inh 2.8, BJeLR lethal -7.8, GDH-TPI counter 7.4, RecA intein inh -22.2 and PrPC TRFRET -0.8.
`CCOc1cc(/C=N\Nc2ncc(F)c(N3CCOCC3)n2)ccc1Oc1nc(Cl)ncc1F` gave Mtb FBA inh -2.6, BJeLR lethal 3.1, GDH-TPI counter 32.7*, RecA intein inh 0.1 and PrPC TRFRET -6.9.
COc1cc2c(cc1NC(=S)Nc1cccc(C(F)(F)F)c1)oc1ccccc12 was read as Mtb FBA inh 64.4*, BJeLR lethal 32.4, GDH-TPI counter 11.0, RecA intein inh 1.0 and PrPC TRFRET 9.8.
`Nc1c(Cl)ncnc1N/N=C/c1cccnc1` gave Mtb FBA inh 2.0, BJeLR lethal 6.0, GDH-TPI counter 40.1*, RecA intein inh -3.6 and PrPC TRFRET -11.7.
Screening Cc1[nH]nc2c1C(c1cccc(C(F)(F)F)c1)NC2=O (stereo not given) returned PrPC TRFRET -0.6.
COc1ccc(S[C@]2(C(=O)N3CCN(C(C)=O)CC3)CC(=O)N(C(=O)CCc3ccccc3)[C@@H]2c2ccc(OC)cc2)cc1 was read as PrPC TRFRET 9.9.
For CCOC(=O)c1cc2c(=O)n3cccc(C)c3nc2n(Cc2ccco2)c1=NC(=O)c1ccccc1 the results were Mtb FBA inh active, BJeLR lethal -5.0, GDH-TPI counter 9.5, RecA intein inh -427.4 and PrPC TRFRET -15.6.
For Cc1ccc(-c2nc(C3CCCN(S(=O)(=O)c4cccs4)C3)no2)cc1 (stereo not given) the results were PrPC TRFRET -5.9.
Screening O=C(CSc1nnc(-c2ccccc2)n1-c1ccccc1)Nc1ccc(Oc2ccccc2)cc1 returned PrPC TRFRET -3.0.
Screening COCCCNC(=O)C[C@@H]1C(=O)N2CCCC3=C2[C@@]1(C(=O)OC)CCCC3 returned PrPC TRFRET 1.4.
`CCC(=O)c1ccccc1OCCN1CCN(Cc2ccccc2)CC1` gave Mtb FBA inh 4.2, BJeLR lethal 35.2, GDH-TPI counter -3.8, RecA intein inh 0.0 and PrPC TRFRET -4.7.
`COC(=O)[C@]12C[C@H](CC(=O)NCc3cccc(C(F)(F)F)c3)C(=O)N(Cc3ccc(Cl)cc3Cl)C1=C[C@H](COCc1ccccc1)O[C@@H]2C` gave PrPC TRFRET -2.6.
Screening Cc1cc(=O)oc2c(C)c(OCC(=O)N3CCN(c4ccccc4)CC3)ccc12 returned Mtb FBA inh 3.6, BJeLR lethal 1.5, GDH-TPI counter 19.9, RecA intein inh -0.2 and PrPC TRFRET 3.9.
Screening C=CCNC(=O)C(=O)NCC1CCCN1CC (stereo not given) returned Mtb FBA inh -0.7, BJeLR lethal 6.3, GDH-TPI counter -6.9, RecA intein inh -3.0 and PrPC TRFRET -4.1.
Screening CCOC(=O)c1ccc(-[n+]2c(-c3ccccc3)cc(-c3ccccc3)cc2-c2ccccc2)cc1 returned BJeLR lethal 19.8 and RecA intein inh 11.5.
`CN(C)/C=C/C(=O)c1ccc(Cl)cc1` gave Mtb FBA inh 2.1, BJeLR lethal -3.1, GDH-TPI counter 48.0*, RecA intein inh 10.0 and PrPC TRFRET -5.7.
Screening CCN(CC)Cc1nc2nc(Cl)c(Cl)nc2[nH]1 returned Mtb FBA inh 1.1, GDH-TPI counter 37.2* and PrPC TRFRET 0.0.
Screening CN(C)C(=O)c1ccc2c(c1[N+](=O)[O-])C(=O)c1ccccc1C2=O returned Mtb FBA inh 1.1, BJeLR lethal -5.9, GDH-TPI counter 6.4, RecA intein inh 54.7* and PrPC TRFRET -21.9.
For CCN1CCN(C(=O)c2cc(-c3ccc(Cl)s3)nc3ccccc23)CC1 the results were Mtb FBA inh 118.2*, BJeLR lethal -3.3, GDH-TPI counter 21.0, RecA intein inh -3.7 and PrPC TRFRET 6.2.
`CCc1cc(=O)oc2c(C)c(OCC(=O)N3C[C@H]4C[C@@H](C3)c3cccc(=O)n3C4)ccc12` gave Mtb FBA inh 6.4, BJeLR lethal -6.6, GDH-TPI counter 13.7, RecA intein inh -0.1 and PrPC TRFRET -0.1.
Screening CCCCCCCCOc1ccc(C2OC34CCCCC3C(C#N)(C#N)C2(C#N)C(=N)O4)cc1 (stereo not given) returned Mtb FBA inh 49.8*, BJeLR lethal 1.6, GDH-TPI counter -2.2 and RecA intein inh -414.0.
For COc1ccc2[nH]c3c(=O)n(CCc4ccccc4)cnc3c2c1 the results were Mtb FBA inh 94.7*, BJeLR lethal -5.5, GDH-TPI counter 14.2, RecA intein inh -0.7 and PrPC TRFRET 4.7.
